# This is part of a sample that, as a whole, favours compounds with a hit. Of some 83,000 tested, about 20% had one in any assay.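 Method: cells in 96-well plates; compound added at one concentration; 48 h incubation; percent growth measured; values under 10 scored active.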 A number with no mark means an inactive call. The source made the active and inactive calls.
# System: OVCAR-5 ovarian
# Assay: NCI-60 one-dose screen, 48 h (100 = growth as untreated, 0 = no growth, -100 = all killed)
# Settings: 10 µM unless noted
row,SMILES,growth [%]
1,Clc1ccc2c(c1)C(c1c[nH]c3ccccc13)(c1c[nH]c3ccccc13)CCO2,96
2,O=C(NCCNc1nccc(Nc2ccc(S(=O)(=O)Nc3ccccn3)cc2)n1)c1cccc([N+](=O)[O-])c1,93
3,COc1cc2ncnc(Nc3ccc(S(=O)(=O)Nc4cc(C)on4)cc3)c2cc1OCCCN1CCN(c2ccc(F)cc2)CC1,102
4,CN(C)CC1CCC(CN(C)C)C1=O (stereo unspecified),122
5,N#CC1=C(N)Oc2c(ccc3ccccc23)C1c1ccccc1 (stereo unspecified),33.8
6,Cc1ccc(NC(=O)c2sc3nc(C)c(Br)c(C)c3c2N)cc1,79.1

# System: OVCAR-4 ovarian
# Assay: as above
# Settings: 10 µM unless noted
row,SMILES,growth
1,Cn1c(=O)cc2c3c(c(NCCCO)ccc31)C(=O)c1ccccc1-2,47.7%
2,O=C(OC(CO)C(=O)NC12CC3CC(CC(C3)C1)C2)c1ccc(Cl)cc1 (stereo unspecified),101%
3,N#Cc1nc(-c2ccc(F)cc2)oc1S(=O)(=O)N1CCCCC1,57.4%
4,COC1/C=C/OC2(C)Oc3c(C)c(O)c4c(O)c(c(/C=N/Nc5ccc([N+](=O)[O-])cc5[N+](=O)[O-])c(O)c4c3C2=O)NC(=O)C(C)=C/C=C/C(C)C(O)C(C)C(O)C(C)C(OC(C)=O)C1C (stereo unspecified),35%
5,O=C1c2c(c3c4ccccc4[nH]c3c3ccc4ccccc4c23)C(=O)N1CCN1CCOCC1,57.7%
6,NC(=O)c1cc(I)ccc1NC(=O)/C=C/c1ccccc1,44.6%
7,COC(=O)c1c2c(c(C)[n+]([O-])c1C)C(=O)C(NCc1cccc(OC)c1)=CC2=O,-28.6% (active)
8,COc1ccc(CNc2c3ccccc3nc3ccccc23)cc1,40.3%
9,N=C(N)c1ccc(-c2ccc(-c3ccc(Cl)c(Cl)c3)s2)nc1,16.3%
10,Nc1c(C(=O)Nc2ccccc2F)sc2nc3c(cc12)CCCC3,54%
11,Cc1ccc2c(n1)C(=O)C(Br)=C(C1CCCC1)C2=O,112%
12,N#CC1=C(N)Oc2c(sc3c(Br)cccc23)C1c1ccc(Cl)cc1 (stereo unspecified),61.2%
13,COc1ccc(/C=C(\C#N)n2nnc3cc(F)c(F)cc32)cc1,74%
14,COc1cc(NS(=O)(=O)c2ccc(-c3cnc(C4CC4)o3)cc2)ccc1F,38.6%
15,CN1CCN(c2cc(Nc3cc(C4CC4)[nH]n3)nc(Nc3ccc(CC(=O)NCc4cccc(F)c4)cc3)n2)CC1,43.9%
16,O=C(Nc1cccc2ccccc12)NC1CC1,102%
17,CN(C)CC(C)(C)C(=O)/C=C/c1ccccc1,-19.5% [25 µM] (active)
18,COc1ccc(-c2nn(-c3cccc(Cl)c3)cc2-c2cc(-c3ccc(Br)cc3)nc(N)n2)cc1,96%
19,COc1cc2c(c(OC)c1OC)CCC(c1cccc(NC(=O)c3ccc(Br)cc3)c1)O2 (stereo unspecified),67.4%
20,CCOC(=O)C#Cc1c(C(=O)OCC)nnn1Cc1ccc([N+](=O)[O-])cc1,51.2%

row,SMILES,growth
1,O=C(N/N=C/c1c(Cl)cccc1Cl)c1cccnc1Nc1cccc(C(F)(F)F)c1,25.1%
2,C#COc1cccc(Nc2c(C#N)cnc3ncc(NC(=O)CCl)cc23)c1,54.5% [6.25 µM]
3,CC(C)(Sc1cc(C(C)(C)C)c(O)c(C(C)(C)C)c1)Sc1cc(C(C)(C)C)c(OC(=O)CCCC(=O)O)c(C(C)(C)C)c1,67.9%
4,COc1c(B(O)O)cccc1-c1cc(C)c2c(ccc3[nH]ncc32)n1,122%
5,CCOC(=O)C1=C(N)Oc2c(sc3c(F)cccc23)C1c1ccc(O)cc1 (stereo unspecified),38.4%
6,OCCn1cc(-c2nc(-c3c[nH]c4ncccc34)cs2)c2cc(F)ccc21,52.4%
7,O=C(/C=C/c1cccs1)Nc1ncc(Cc2ccccc2F)s1,48%
8,COc1ccc(CN2c3ccccc3Sc3ccccc32)cc1F,49.2%
9,CCN1C(=O)N(CC)C2C1NN=c1s/c(=C\c3ccccc3F)c(=O)n12 (stereo unspecified),41.4%
10,CS(=O)(=O)Nc1cncc(-c2ccc3ncnc(Nc4cncc(Cl)c4)c3c2)c1,108%
11,C1CN(SSN2CCOCC2)CCO1,-51.7% [100 µM] (active)
12,CS(=O)(=O)c1ccc(-c2cnn3ccc(-c4cccc(S(=O)(=O)C5CC5)c4)nc23)cc1,67.9%
13,CN1C(=O)/C(=C\c2nc([P+](c3ccccc3)(c3ccccc3)c3ccccc3)c(N3CCOCC3)o2)SC1=S,90.5%
14,C=C(C)[C@@H]1CCC[C@]2(COS(=O)(=O)c3ccc(C)cc3)CC[C@]3(C)[C@@H](CC[C@@H]4[C@@]5(C)CCCNC(C)(C)[C@@H]5CC[C@]43C)[C@@H]12,-64.4% (active)
15,Clc1ccc2c(c1)C(c1c[nH]c3ccccc13)(c1c[nH]c3ccccc13)CCO2,73.3%
16,O=C(NCCNc1nccc(Nc2ccc(S(=O)(=O)Nc3ccccn3)cc2)n1)c1cccc([N+](=O)[O-])c1,89.9%
17,COc1cc2ncnc(Nc3ccc(S(=O)(=O)Nc4cc(C)on4)cc3)c2cc1OCCCN1CCN(c2ccc(F)cc2)CC1,116%
18,CN(C)CC1CCC(CN(C)C)C1=O (stereo unspecified),115%
19,N#CC1=C(N)Oc2c(ccc3ccccc23)C1c1ccccc1 (stereo unspecified),50.3%
20,Cc1ccc(NC(=O)c2sc3nc(C)c(Br)c(C)c3c2N)cc1,11.7%

# From PubChem BioAssay (NCI)
